Test results as given in PubChem BioAssay AID1490 (National Center for Advancing Translational Sciences (NCATS), 2009).
Several values for one entry are separate records, joined by “and”; a condition that tells them apart may be missing. Equal values may be shown once. The campaign covered roughly 310,000 compounds. About 11,000 (3.5%) were called active. Another 4% or so got no clear call; they are omitted. Shown is part of a subset that was picked to be rich in actives. A number with no mark means an inactive call. The call rests on the fitted dose curve; in most records, active means well fitted inhibition curve with a large enough effect; inconclusive means small, poorly fitted or top-dose-only effect, or another doubt; inactive means no such curve, though single readings can be large or run the other way.

Biological target: 4'-phosphopantetheinyl transferase ffp (Bacillus subtilis) (UniProt Q9F4F7)
Test: qHTS Assay for Inhibitors of Bacillus subtilis Sfp phosphopantetheinyl transferase (PPTase);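 further: the enzyme is Sfp with the accession as filed and its product quenches rhodamine fluorescence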;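 on largest response in the series, negative = inhibition: 0% = enzyme reaction without inhibitor and -100% = no enzyme wells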
Details: Biochemical Sfp PPTase activity
Description: Assay Submitter: Michael Burkart, University of California, San Diego
Screening Center PI: Austin, C.P.
Screening Center: NIH Chemical Genomics Center [NCGC]
The covalent attachment of a phosphopantetheinyl (4'-PP) arm to a variety of synthases and other proteins is a key posttranslational protein modification. The 4'-PP is installed on the proteins post-translationally from coenzyme A (CoA) on a conserved serine residue by action of phosphopantetheinyl transferase (PPTase) enzymes. Phosphopantetheinylation is essential for synthase activity, and removal of the PPTase gene precludes natural product synthesis in microorganisms, or in the case of fatty acid biosynthesis, renders the organism unviable. PPTase enzymes belong to a distinct structural superfamily. Within bacteria, these enzymes are grouped into two classes based upon primary structure, the AcpS-Type and Sfp-Type PPTases.
Sfp-type PPTases, corresponding to an activator of surfactin production in Bacillus subtilis, are responsible for modifying type I polyketide and nonribosomal peptide synthases of prokaryotes. Sfp-type PPTases are responsible for the activation of a variety of pathogen-associated virulence factors. Among these compounds are toxins such as mycolactone from Mycobacterium ulcerans, siderophores such as vibriobactin from Vibrio cholerae or mycobactin from Mycobacterium tuberculosis, as well as the mycolic acids which form the waxy cell wall of Mycobacteria. The biosyntheses of these natural products are considered attractive targets for drug design.
In search of small molecule Sfp-PPTase inhibitors, a fluorescence quenching assay was developed for detection of Bacillus subtilis Sfp-PPTase enzymatic activity in a miniaturized high-throughput format. The consensus ybbr acceptor peptide […] was N-terminally labeled with Black Hole Quencher-2 (BHQ-2) and used in combination with rhodamine-labeled coenzyme A as a co-substrate.
Inhibition of Sfp-PPTase was detected by recording the fluorescence intensity change over a 30-minute reaction period at a 525 nm excitation and 598 nm emission. Reagents were supplied by Michael Burkart and Timothy Foley, University of California at San Diego.
This BioAssay deposition is for validation of the developed Sfp-PPtase assay.
Assay Buffer: 50 mM Hepes-Na pH 7.6, 10 mM MgCl2, 0.01% Nonidet P-40, and 0.01% BSA.
3 uL of Sfp-PPTase enzyme (final concentration 15 nM) and 1 uL of substrate mixture (final concentration for rhodamine-CoA and BHQ-2-YbbR 5 uM and 12.5 uM, respectively) dispensed in columns 1, 2, 5 - 48. Columns 1 and 2 used to generate neutral control (uninhibited reaction)
Three uL of reagents, consisting of buffer (in columns 3 and 4 as negative control) and Sfp-PPTase (in columns 1, 2, 5 - 48) were dispensed into 1,536-well Greiner black solid bottom plate. Compounds (23 nL) were transferred via Kalypsys pintool equipped with 1,536-pin array. The plate was incubated for 15 min at room temperature, followed by the addition of 1 uL substrate to start the reaction. The plate was then centrifuged at 1000 rpm for 15 seconds, and the fluorescence intensity recorded on a ViewLux High-throughput CCD imager (Perkin-Elmer) using standard BODIPY optics (525 nm excitation and 598 nm emission). The plate was then incubated for 30 minutes, and a second read on the ViewLux was performed. The fluorescence intensity difference over the 30-minute period was used to calculate the respective reaction rate for each well.
Potency means the concentration at half of the fitted maximal effect.

Row | SMILES | Potency | largest response in the series, negative = inhibition
1 | O=Cc1cn(Cc2ccc(F)cc2Cl)c2ccccc12 | – | 0.0934%
2 | O=C1N=c2ccccc2=C/C1=C\c1c(O)[nH]c(=S)[nH]c1=O | 25.1 µM (active) | –
3 | CC(C)(C)c1ccc(CN2C(=O)CN=C(c3ccccc3)c3ccccc32)cc1 | – | -3.66%
4 | Cc1ncsc1CCCl | 79.4 µM (active) | –
5 | O=C1NC(=O)C(CCc2ccccn2)(Cc2cccc(Cl)c2Cl)C(=O)N1c1ccc(Br)cc1 (configuration not stated) | – | 4.65%
6 | C/C=C1\C2C=C(C)CC1(N)c1ccc(=O)[nH]c1C2 (configuration not stated) | – | 24.3%
7 | CC(=O)[O][Sn]([c]1ccccc1)([c]1ccccc1)[c]1ccccc1 | 1.41 µM (active) | –
8 | O=C1CCc2cccc3c2N1CC3 | – | -2.12%
9 | CN(C)/C=C(\C=[N+](C)C)c1[nH]ncc1[N+](=O)[O-] | – | 0.787%
10 | BrC1C(Br)C(Br)C(Br)C(Br)C1Br (configuration not stated) | 79.4 µM (active) | –
11 | O=C(Nc1cccc2ccccc12)N1CCC2(CC1)OCCO2 | – | 0.463%
12 | c1ccc2sc(C3CCCNC3)nc2c1 (configuration not stated) | – | 9.62%
13 | COc1ccccc1N=Nc1c(O)[nH]c(=S)[nH]c1=O | – | -20.4%
14 | Cc1ccc(-c2nn(CCC#N)cc2C(=O)O)cc1C | – | 25.7%
15 | c1cncc(CNC2=NCCC2)c1 | – | 12.2%
16 | OC(Cn1c2ccccc2c2ccccc21)C[n+]1ccccc1 (configuration not stated) | – | 4.01%
17 | COc1ccc(CNCCc2ccc3c(c2)OCO3)c(OC)c1OC | – | -17.5%
18 | CCOC(=O)C1(CCc2ccccc2)CCN(Cc2ccco2)CC1 | – | -10.9%
19 | C/C(=C\C=C/[C@@H](C)C(=O)O)[C@H]1CN[C@H](C(=O)O)[C@@H]1CC(=O)O | 63.1 µM (active) | –
20 | CO[C@@H]1C[C@@H](C[C@H]2CC[C@H](C)[C@@H]([C@@H](C)C(=O)O)O2)O[C@]2(O[C@](C)([C@H]3CC[C@@](C)(C4OC([C@H]5O[C@@](O)(CO)[C@H](C)C[C@@H]5C)C[C@@H]4C)O3)C[C@H]2C)[C@@H]1C (some centres not stated) | – | 23.4%
21 | CC(=O)c1c(O)c(C)c(O)c(Cc2c(O)c3c(c(C(=O)/C=C/c4ccccc4)c2O)OC(C)(C)C=C3)c1O | – | -11.4% and -12.1% and -5.71%

Row | SMILES | Potency | largest response in the series, negative = inhibition
22 | COc1ccc(C2Oc3c(I)c(OC)cc(OC)c3CC2O)cc1OC (configuration not stated) | – | -16.3%
23 | N#Cc1c(Cl)c(Cl)c(Cl)c(C#N)c1Cl | – | -8.59%
24 | COc1ccc(C2CC(c3cccs3)=NN2c2nc(C)c(C(C)=O)s2)cc1OC (configuration not stated) | 39.8 µM (active) | –
25 | Cc1ccnc(-n2c(C)cc(/C=C3\C(=O)NC(=S)N(C)C3=O)c2C)c1 | 25.1 µM (active) | –
26 | Clc1ccc([C@@H]2C[C@H]3CC[C@@H]2N3)cn1 | – | 9.37%
27 | CN1CCCC(=C(c2cccs2)c2cccs2)C1 | – | 3.76%
28 | C[N+]12CN3CN(CN(C3)C1)C2 | – | 12.8%
29 | O=P1(Oc2ccccc2)CC(O)C(O)C(COCc2ccccc2)O1 (configuration not stated) | – | -2.12%
30 | O=C1NC(=O)N(c2ccc(F)cc2)C(=O)/C1=C/c1ccc2c(c1)CCCN2Cc1ccccc1 | 44.7 µM (active) | –
31 | CCCCCCCCCCCCCC(=O)O[C@@H]1[C@@H](C)[C@@]2(O)[C@@H](C=C(CO)C[C@]3(O)C(=O)C(C)=C[C@@H]23)[C@@H]2C(C)(C)[C@]12OC(C)=O | – | 9.82%
32 | CC(=NC1CCN(Cc2ccccc2)CC1)c1c(O)n(C)c(=O)n(C)c1=O | – | 8.13%
33 | CN1[C@@H]2CC[C@H]1CC(OC(=O)c1cc(Cl)cc(Cl)c1)C2 (some centres not stated) | – | 10.2%
34 | CC(C(=O)Nc1ccc(Cl)cc1Cl)N1CC=C(c2ccccc2)CC1 (configuration not stated) | 56.2 µM (active) | –
35 | CN(C)[C@@H]1C(=O)C(C(N)=O)=C(O)[C@@]2(O)C(=O)C3=C(O)c4c(O)cccc4[C@@](C)(O)C3CC12 (some centres not stated) | – | -6.86%
36 | O=C(N/N=C/c1ccc([N+](=O)[O-])o1)c1cc([N+](=O)[O-])cc([N+](=O)[O-])c1O | – | -16.6%
37 | O=C(OCC1O[C@@H](OC(=O)c2cc(O)c(O)c(O)c2)[C@@H](OC(=O)c2cc(O)c(O)c(O)c2)[C@@H](OC(=O)c2cc(O)c(O)c(O)c2)[C@@H]1OC(=O)c1cc(O)c(O)c(O)c1)c1cc(O)c(O)c(O)c1 (some centres not stated) | 25.1 µM (active) | –
38 | c1ccc2c(c1)[I+]c1ccccc1-2 | – | -15.8% and 9.27%
39 | CCOC(=O)c1c(N)n(Cc2ccccc2)c2nc3ccccc3nc12 | – | 13.5%
40 | CCCN(C/C=C/I)C1CCc2ccc(O)cc2C1 (configuration not stated) | – | -26.2%
41 | CC(C)c1ccc(O)c(CN2CCN(c3ccccc3)CC2)c1 | – | 7.52%
42 | C[C@@H]1C[C@H]2CC[C@H](O2)[C@H](C)C(=O)O[C@@H](C)C[C@@H]2CC[C@@H](O2)[C@@H](C)C(=O)O[C@H](C)C[C@H]2CC[C@H](O2)[C@H](C)C(=O)O[C@@H](C)C[C@@H]2CC[C@@H](O2)[C@@H](C)C(=O)O1 | – | 6.1%
